Among all 200,000 compounds or so, about 110 (0.055%) were called active. No stated cut-off is given here; in the data, active means inhibition above about 50%; inactive means the rest. The list comes from a sample in which actives are over-represented; it also holds similar structures and randomly drawn compounds.
molecular target: Serine/threonine-protein kinase D1 (Homo sapiens) (UniProt Q15139); experiment: protein kinase D1 activity blockers – biochemical, fluorescence polarization (AID 797); conditions: PKD1 kinase fluorescence polarization assay; hits give high values; concentration not given here
Sequence (Q15139 whole entry, looked up): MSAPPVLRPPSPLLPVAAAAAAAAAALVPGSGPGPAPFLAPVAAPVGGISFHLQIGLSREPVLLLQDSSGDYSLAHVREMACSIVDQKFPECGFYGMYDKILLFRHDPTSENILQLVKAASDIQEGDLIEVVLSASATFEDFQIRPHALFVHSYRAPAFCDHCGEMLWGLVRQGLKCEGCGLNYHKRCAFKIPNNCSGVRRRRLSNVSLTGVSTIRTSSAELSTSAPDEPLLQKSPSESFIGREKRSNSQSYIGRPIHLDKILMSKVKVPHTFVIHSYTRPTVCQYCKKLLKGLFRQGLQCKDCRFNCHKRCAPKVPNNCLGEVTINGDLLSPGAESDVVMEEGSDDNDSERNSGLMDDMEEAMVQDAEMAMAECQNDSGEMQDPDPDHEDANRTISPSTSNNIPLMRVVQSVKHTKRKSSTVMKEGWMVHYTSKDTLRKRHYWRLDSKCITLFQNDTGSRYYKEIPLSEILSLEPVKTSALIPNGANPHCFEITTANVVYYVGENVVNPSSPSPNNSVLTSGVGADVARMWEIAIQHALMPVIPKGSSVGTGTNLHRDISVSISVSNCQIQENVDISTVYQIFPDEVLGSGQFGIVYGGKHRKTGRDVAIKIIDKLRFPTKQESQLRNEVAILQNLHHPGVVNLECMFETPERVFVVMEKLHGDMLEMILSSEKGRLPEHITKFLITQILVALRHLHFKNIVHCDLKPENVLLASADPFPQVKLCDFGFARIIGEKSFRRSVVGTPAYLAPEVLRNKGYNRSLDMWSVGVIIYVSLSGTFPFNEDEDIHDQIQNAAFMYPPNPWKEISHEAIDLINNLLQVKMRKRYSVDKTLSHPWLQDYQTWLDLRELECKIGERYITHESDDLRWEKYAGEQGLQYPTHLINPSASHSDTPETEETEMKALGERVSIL

| Structure (SMILES) | inhibition |
| --- | --- |
| COC(=O)NNC(=O)C1CCC(C)CC1 (stereo unspecified) | -3.54% (inactive) |
| CN(Cc1ccc2nsnc2c1)Cc1nc(Cc2cccc(F)c2)no1 | 5.24% (inactive) |
| CCCCC(=O)Nc1ccc(C(=O)Nc2cc(C(F)(F)F)ccc2Cl)cc1 | -1.39% (inactive) |
| CCO[C@H]1OC(C(=O)O)=C[C@@H](C2CCCCC2)[C@@H]1CCCO | 1.68% (inactive) |
| CCc1c(C)nc2c(OC)cccc2c1Cl | -2.35% (inactive) |
| COc1ccc(NC(=O)CCNS(=O)(=O)c2ccc3c(c2)c(=O)n(C)c(=O)n3C)cc1OC | -3.26% (inactive) |
| O=C(N1CCCC1)C12CC3CC(C1)CC(C(=O)N1CCCC1)(C3)C2 | -14.2% (inactive) |
| Cc1cccc(C(=O)OC(C)CN2CCN(C)CC2)c1 (stereo unspecified) | 1.4% (inactive) |
| CCCCCC1CCC(c2nnc(SCC(C)=O)o2)CC1 (stereo unspecified) | -8% (inactive) |
| O=C(O)CC(SCC(=O)Nc1ccc(Br)cc1)C(=O)O (stereo unspecified) | -6.53% (inactive) |
| Cn1c(=O)c2cc(S(=O)(=O)NCCC(=O)Nc3ccc(F)cc3F)ccc2n(C)c1=O | -2.88% (inactive) |
| CCN(CC)CCOCCOc1ccc(Cl)c2ccccc12 | -3.28% (inactive) |
| O=[N+]([O-])c1cc(S(=O)(=O)N2CCCC2)ccc1NN=C1CCCC1 | 2.42% (inactive) |
| CC(C)CC(CO)N1CCN(C(=O)c2ccc(Cl)cc2Cl)CCC1=O (stereo unspecified) | -14% (inactive) |
| COc1ccc(Nc2cc(C)nc(-n3nc(C)cc3C)n2)cc1 | 56.8% (active) |
| CCc1nnc(NC(=O)CSc2nc(SC)ns2)s1 | 1.32% (inactive) |
| O=C(O)Cc1ccc(NCc2ccccc2Cl)cc1 | 0.93% (inactive) |
| COc1ccc(NC(=O)CC2C(=O)OCC3CCCCN32)cc1Cl (stereo unspecified) | -6.39% (inactive) |
| COc1ccc(NC(=O)c2sc(N3CCOCC3)nc2-c2ccccc2)c(OC)c1 | -1.24% (inactive) |
| CCc1cc(C(N)=O)c(NC(=O)c2ccc(OC)cc2)s1 | -8.2% (inactive) |
| Cc1nnsc1C(=O)Nc1cccc(Cl)c1C | -5.78% (inactive) |
| CCS(=O)(=O)c1ccc2c(c1)N(S(=O)(=O)c1ccccc1)CC(C(=O)O)O2 (stereo unspecified) | 2.03% (inactive) |
| CN1CCN(c2ccc(S(=O)(=O)N3CCCCC3)cc2NC(=O)Cc2ccccc2F)CC1 | -6.13% (inactive) |
| Cc1cccc(NS(=O)(=O)c2ccc(C)c(C(N)=O)c2)c1 | -2.59% (inactive) |
| O=C1CCCC2=C1C(c1cccs1)CC(=O)N2c1ccc(F)cc1 (stereo unspecified) | -3.47% (inactive) |
| S=C(NN=C1CCN(Cc2ccccc2)CC1)NC1CCCCC1 | 1.24% (inactive) |

Source: PubChem BioAssay AID797 (University of Pittsburgh Molecular Library Screening Center, 2007)
